Assay outcomes from PubChem BioAssay.
PI5P4Ka inh: PI5P4K alpha (human) kinase inhibition; PI5P4Kalpha enzyme, ADP-Glo luminescence, 60 min; active compounds read low; max response, %; hit rate 1.2% among 330,000; active means max response of -50% or lower; inconclusive means between -30% and -50%; inactive means -30% or higher; further: value at the top dose of about 77 µM; on the % scale 0 is the no-effect control and ±100 the full control effect
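Quantitative HTS of the MLSMR library against PI5P4Kalpha with substrate. ATP added last at 5 microM final; room temperature, 60 minutes. Remaining ATP depleted, ADP converted and read as luminescence.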
Pol beta inh: DNA polymerase beta (human) inhibition; Pol beta primer extension/strand displacement, fluorescence kinetic; Potency, µM (doses to about 114 µM), for the others: at the highest dose activity change, negative = inhibition, usual class: inhibitors; hit rate 1.3% among 340,000; further: potency means the concentration at half of the fitted maximal effect; on the % scale 0 is the no-effect control and ±100 the full control effect
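Curves were derived by four-parameter Hill fits of normalized qHTS data. The kinetic fluorescent primer-extension read was taken at 0 and 10 min after 50 nM substrate, following a 15 min room-temperature preincubation of 10 nM enzyme with compounds.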
Pol iota inh: DNA polymerase iota (human) inhibition; Q9UNA4; Pol iota fluorescent replication assay, 10 min; Potency, µM (titrated, usually from 115 µM), inactives show at the top dose activity, negative = inhibition, actives largely listed as inhibitors; hit rate 1% among 390,000; AID 588590; further: potency means the concentration at half of the fitted maximal effect
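Pol iota at 10 nM preincubated 15 min with compounds at room temperature; reaction started with fluorescent substrate, 50 nM final. Fluorescence read kinetically at 0 and 10 min; buffer-only wells as negative control.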
POLK inh: blocks human DNA polymerase kappa activity; Q9UBT6; purified Pol kappa, fluorescent DNA synthesis assay, 10 min; Potency, µM (top dose mostly 107 µM), without a hit: at the top dose activity, negative = inhibition, hits mostly inhibitors; hit rate 0.53% among 400,000; AID 588579; further: potency means the concentration at half of the fitted maximal effect; on the % scale 0 is the no-effect control and ±100 the full control effect
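Kinetic fluorescence readout at 0 and 10 min followed reaction start with substrate at 50 nM final. Beforehand, enzyme (10 nM Pol kappa) stood 15 min with compound at room temperature; buffer-only wells were negative controls.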
PI4K2A block: blocks human PI4K2A kinase activity; Q9BTU6; purified PI4K2A, ADP-Glo luminescence, 1 h; active compounds read low; activity change, negative = inhibition, % at 76.9 µM; hit rate 0.13% among 420,000; AID 1346378; in the data active means activity change below about -50%; inconclusive means mostly about -30% to -49%;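 further: -100% = wells without enzyme as full effect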
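PI4K2A activity was measured by ADP-Glo luminescence: enzyme (4 ug/mL stock) and phosphatidylinositol (1.2 mM stock) in Tris pH 7.5/MgCl2/EGTA/Triton X-100 buffer were reacted with ATP (300 microM stock) for one hour at ambient temperature.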
POLH inh: inhibitors of human DNA polymerase eta | Q9Y253 | recombinant Pol eta, fluorescent DNA replication assay | Potency, µM (doses to about 114 µM), inactives show at the highest dose activity change, negative = inhibition, usual class: inhibitors | hit rate 1.2% among 390,000; further: potency means the concentration at half of the fitted maximal effect; on the % scale 0 is the no-effect control and ±100 the full control effect
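Pol eta at 10 nM preincubated with compounds 15 min at room temperature; reaction started with fluorescent substrate (50 nM final) and read kinetically at 0 and 10 min.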
* marks the source's active call; other numbers are inactive results; [ ] = another dose, or the depositor's remark. Compounds with a hit are over-represented: about 2.8% of the library has one in this group of screens. Unless noted, the call rests on the fitted dose curve; in most records, active means well fitted inhibition curve with a large enough effect; inconclusive means small, poorly fitted or top-dose-only effect, or another doubt; inactive means no such curve, though single readings can be large or run the other way.

What do the screens show for `O=C(NNC(=O)C1CC(c2cccs2)=NO1)Nc1ccc(Cl)cc1` (stereo not drawn)?
PI5P4Ka inh: -7; Pol beta inh: 45µM*; Pol iota inh: inconclusive; POLK inh: -37%; PI4K2A block: 4; POLH inh: -23%

Results for C#CCOCCOCCOCCNc1nc(N2CCN(C(=O)CCCCCCCCCCNC(=O)[C@@H](CCSC)n3cc(CCO)nn3)CC2)nc(N2CCN(C(=O)CCCCCCCCCCNC(=O)[C@H](CCSC)n3cc(CCO)nn3)CC2)n1 ?
PI5P4Ka inh: 6; Pol iota inh: 0%; POLK inh: 8%; PI4K2A block: -2; POLH inh: -10%

What do the screens show for `CCCCNC(=O)COC(=O)c1c2c(nc3ccccc13)/C(=C/c1cccs1)CC2`?
PI5P4Ka inh: inconclusive; Pol beta inh: 25µM*; Pol iota inh: 113%; POLK inh: -28%; PI4K2A block: -12; POLH inh: inconclusive

Results for O=C(O)c1cc(N/N=C/c2ccc3c(c2)OCO3)ccc1Cl ?
PI5P4Ka inh: -53*; Pol beta inh: 33%; Pol iota inh: 21%; POLK inh: -15%; PI4K2A block: -12; POLH inh: -5%

Results for O=C(O)c1ccc(N2CCCCC2)cc1O ?
PI5P4Ka inh: -7; Pol beta inh: 3%; Pol iota inh: 18%; POLK inh: 0%; PI4K2A block: 0; POLH inh: -17%

What do the screens show for `O=C(Cc1ccccc1)NCC(=O)OCC(=O)c1cccc2ccccc12`?
Pol iota inh: 0%; POLK inh: 0%

Results for N#CC(C#N)=NNc1ccc2cn[nH]c2c1 ?
PI5P4Ka inh: -64*; PI4K2A block: -8

What do the screens show for `CN1C(=O)/C(=C\c2cc(N=Nc3ccccc3)ccc2O)SC1=S`?
PI5P4Ka inh: -29; Pol beta inh: -1%; Pol iota inh: inconclusive; POLK inh: -9%; PI4K2A block: -11; POLH inh: inconclusive

What do the screens show for `CCOC(=O)c1cc(=O)n2[nH]c(-c3ccc(C)cc3)cc2n1`?
PI5P4Ka inh: inconclusive; Pol beta inh: -10%; Pol iota inh: -2%; POLK inh: -18%; PI4K2A block: -11; POLH inh: -12%

Results for CCOc1cc(/C=C\c2[nH]c(=O)[nH]c(=O)c2[N+](=O)[O-])ccc1OC(C)CC (stereo not drawn) ?
Pol beta inh: -4%; Pol iota inh: inconclusive; POLK inh: -3%; PI4K2A block: -27; POLH inh: inconclusive

Results for COc1ccc(CCNC(=O)c2ccc(OCc3c(C)noc3C)cc2)cc1OC ?
PI5P4Ka inh: 2; Pol iota inh: -7%; POLK inh: 7%; PI4K2A block: -2; POLH inh: -9%

What do the screens show for `O=C(O)Cn1cc(/C=c2/sc3nc4ccccc4n3c2=O)c2ccccc21`?
PI5P4Ka inh: inconclusive; Pol beta inh: 4%; Pol iota inh: 17%; POLK inh: inconclusive; PI4K2A block: 1; POLH inh: 79µM*

How did CC(C)CCOc1ccc(C(CC(N)=O)C(=O)O)cc1 (stereo not drawn) do in these assays?
PI5P4Ka inh: 1; Pol beta inh: 12%; Pol iota inh: 6%; POLK inh: -2%; PI4K2A block: -5; POLH inh: -14%

Results for Cc1ccc2[nH]c3nc(N/N=C/c4cccc(O)c4)nnc3c2c1 ?
PI5P4Ka inh: 2; Pol beta inh: 5µM*; Pol iota inh: inconclusive; POLK inh: -6%; PI4K2A block: -9; POLH inh: -9%

What do the screens show for `CCCC1CCC2(CC1)CCC2OC(=S)Nc1cccc(I)c1` (stereo not drawn)?
PI4K2A block: 6

How did COc1cc(C2OCC3C(c4ccc(OC5OC(CO)C(O)C(O)C5O)c(OC)c4)OCC23)ccc1O (stereo not drawn) do in these assays?
PI5P4Ka inh: -8; Pol beta inh: inconclusive; Pol iota inh: 71µM*; POLK inh: inconclusive; PI4K2A block: -3; POLH inh: inconclusive

What do the screens show for `COc1cc(C2c3c(oc4ccccc4c3=O)C(=O)N2c2ccc(C)cn2)ccc1O` (stereo not drawn)?
PI5P4Ka inh: -2; Pol beta inh: 1%; Pol iota inh: 4%; POLK inh: 6%; PI4K2A block: -3; POLH inh: -4%
